# Measurements as given in publication PMC7862700, “An all-to-all approach to the identification of sequence-specific readers for epigenetic DNA modifications on cytosine”.
# Tests used:
# Assay in all cases: DAPPL (digital affinity profiling via proximity ligation, sequencing); 10 mM Tris-HCl pH 7.5, 50 mM NaCl, 1 mM DTT, 4% glycerol, room temperature, 30 min; GST-TFs on glutathione beads, 16-mer random dsDNA library, 0.1% formaldehyde crosslink after washing; high values mean tight binding
# [1] = target: T1, FLI1 (Homo sapiens, UniProt Q01543 1-452); conditions: protein: recombinant; tags: N-terminal GST; dsDNA, one strand shown
# T1 sequence: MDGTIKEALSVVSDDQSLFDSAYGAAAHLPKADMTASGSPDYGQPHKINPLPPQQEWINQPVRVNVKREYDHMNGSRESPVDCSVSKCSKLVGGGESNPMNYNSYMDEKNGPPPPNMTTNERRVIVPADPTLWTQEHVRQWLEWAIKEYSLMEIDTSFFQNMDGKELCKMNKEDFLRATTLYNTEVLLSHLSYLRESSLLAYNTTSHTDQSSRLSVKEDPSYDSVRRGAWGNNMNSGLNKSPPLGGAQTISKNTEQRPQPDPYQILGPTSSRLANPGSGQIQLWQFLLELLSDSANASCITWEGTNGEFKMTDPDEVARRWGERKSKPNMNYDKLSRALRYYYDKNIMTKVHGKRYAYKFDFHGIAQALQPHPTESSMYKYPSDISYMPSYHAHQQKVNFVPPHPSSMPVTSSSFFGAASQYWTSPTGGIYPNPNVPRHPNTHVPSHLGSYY
# Summary of the method: (§1)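 A tag-only sample was pooled with DNA-barcoded human transcription factors that had been expressed in yeast as GST fusions and captured on glutathione beads. The pools were incubated for 30 min at room temperature with 200 nmole of a random double-stranded 16-mer DNA library in Tris/NaCl/DTT/glycerol buffer, then washed, crosslinked with 0.1% formaldehyde, proximity-ligated (BsaI/T4 ligase, 1 h, 37 °C), PCR-amplified and sequenced on an Illumina NextSeq500. Binding signal is each hexamer's read frequency for a factor divided by its frequency for the tag-only sample.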
# [2] = target: T2, ELK1 (Homo sapiens, UniProt P19419 1-428); conditions: protein: recombinant; tags: N-terminal GST; dsDNA, one strand shown
# T2 sequence: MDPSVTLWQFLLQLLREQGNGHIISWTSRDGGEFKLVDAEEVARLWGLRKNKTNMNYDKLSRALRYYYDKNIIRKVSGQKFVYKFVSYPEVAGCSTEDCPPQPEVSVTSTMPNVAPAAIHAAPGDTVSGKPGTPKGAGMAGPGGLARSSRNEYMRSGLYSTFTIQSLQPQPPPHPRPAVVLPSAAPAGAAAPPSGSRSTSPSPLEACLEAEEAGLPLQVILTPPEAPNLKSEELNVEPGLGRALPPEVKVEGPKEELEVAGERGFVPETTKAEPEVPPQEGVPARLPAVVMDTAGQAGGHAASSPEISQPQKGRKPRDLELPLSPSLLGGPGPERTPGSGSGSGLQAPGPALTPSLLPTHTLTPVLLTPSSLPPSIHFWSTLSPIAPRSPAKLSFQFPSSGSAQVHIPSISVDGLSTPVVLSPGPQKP
# Summary of the method: as §1
# [3] = target: T3, GABPA (Homo sapiens, UniProt Q06546 1-454); conditions: protein: recombinant; tags: N-terminal GST; dsDNA, one strand shown
# T3 sequence: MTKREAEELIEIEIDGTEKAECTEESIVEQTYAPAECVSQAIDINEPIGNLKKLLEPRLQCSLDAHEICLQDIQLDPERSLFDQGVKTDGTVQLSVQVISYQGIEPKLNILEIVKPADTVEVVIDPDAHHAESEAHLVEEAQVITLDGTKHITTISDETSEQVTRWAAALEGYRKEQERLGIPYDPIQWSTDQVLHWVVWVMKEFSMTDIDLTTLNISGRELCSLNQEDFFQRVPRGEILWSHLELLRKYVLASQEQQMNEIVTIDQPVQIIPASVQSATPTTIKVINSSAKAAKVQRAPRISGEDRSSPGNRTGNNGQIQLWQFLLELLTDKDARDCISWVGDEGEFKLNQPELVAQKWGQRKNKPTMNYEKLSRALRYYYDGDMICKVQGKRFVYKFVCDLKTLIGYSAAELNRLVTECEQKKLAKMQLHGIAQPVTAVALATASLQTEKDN
# Summary of the method: as §1
# [4] = target: T4, ERG (Homo sapiens, UniProt P11308 1-479); conditions: protein: recombinant; tags: N-terminal GST; dsDNA, one strand shown
# T4 sequence: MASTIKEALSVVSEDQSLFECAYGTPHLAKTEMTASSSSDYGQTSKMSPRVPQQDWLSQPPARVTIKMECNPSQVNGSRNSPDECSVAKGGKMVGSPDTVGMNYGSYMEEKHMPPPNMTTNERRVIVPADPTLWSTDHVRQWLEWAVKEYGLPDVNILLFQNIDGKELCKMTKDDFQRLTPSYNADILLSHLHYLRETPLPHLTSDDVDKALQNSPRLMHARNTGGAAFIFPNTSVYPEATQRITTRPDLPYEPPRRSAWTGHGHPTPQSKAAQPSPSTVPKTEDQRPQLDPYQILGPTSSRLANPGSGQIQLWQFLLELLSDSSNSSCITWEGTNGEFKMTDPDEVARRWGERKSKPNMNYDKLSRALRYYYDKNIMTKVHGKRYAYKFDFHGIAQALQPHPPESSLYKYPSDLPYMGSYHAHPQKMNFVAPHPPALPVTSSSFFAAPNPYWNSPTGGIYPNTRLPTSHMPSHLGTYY
# Summary of the method: as §1
# [5] = target: ELF1 (Homo sapiens, UniProt P32519 1-619); conditions: protein: recombinant; tags: N-terminal GST; dsDNA, one strand shown
# ELF1, sequence (P32519 whole entry): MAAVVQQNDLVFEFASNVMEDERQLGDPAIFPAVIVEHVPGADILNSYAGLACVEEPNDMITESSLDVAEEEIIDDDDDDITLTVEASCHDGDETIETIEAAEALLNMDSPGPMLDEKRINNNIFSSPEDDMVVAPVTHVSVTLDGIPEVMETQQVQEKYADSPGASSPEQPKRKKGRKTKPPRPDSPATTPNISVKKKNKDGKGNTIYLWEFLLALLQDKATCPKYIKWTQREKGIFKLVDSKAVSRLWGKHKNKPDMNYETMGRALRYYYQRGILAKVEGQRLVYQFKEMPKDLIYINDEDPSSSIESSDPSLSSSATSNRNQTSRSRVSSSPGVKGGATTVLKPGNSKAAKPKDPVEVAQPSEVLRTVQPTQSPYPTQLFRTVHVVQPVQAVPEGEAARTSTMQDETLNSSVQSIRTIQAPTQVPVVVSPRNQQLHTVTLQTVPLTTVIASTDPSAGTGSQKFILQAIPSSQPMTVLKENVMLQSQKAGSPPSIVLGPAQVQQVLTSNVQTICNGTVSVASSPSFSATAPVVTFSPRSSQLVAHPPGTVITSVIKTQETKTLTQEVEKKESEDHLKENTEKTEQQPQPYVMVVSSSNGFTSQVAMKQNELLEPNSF
# Summary of the method: as §1
# [6] = target: T5, EHF (Homo sapiens, UniProt Q9NZC4 1-300); conditions: protein: recombinant; tags: N-terminal GST; dsDNA, one strand shown
# T5 sequence: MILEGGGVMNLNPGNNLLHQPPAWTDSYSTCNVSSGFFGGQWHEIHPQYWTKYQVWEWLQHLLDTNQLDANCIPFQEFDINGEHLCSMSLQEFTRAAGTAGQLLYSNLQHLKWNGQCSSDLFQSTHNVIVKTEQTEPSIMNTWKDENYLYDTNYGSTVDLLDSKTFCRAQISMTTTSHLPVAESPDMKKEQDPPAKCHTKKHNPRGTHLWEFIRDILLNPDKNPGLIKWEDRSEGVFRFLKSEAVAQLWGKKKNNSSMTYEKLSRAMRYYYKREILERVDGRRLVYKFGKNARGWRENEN
# Summary of the method: as §1
# [7] = target: SPI1 (Homo sapiens, UniProt P17947 1-270); conditions: protein: recombinant; tags: N-terminal GST; dsDNA, one strand shown
# Summary of the method: as §1
# [8] = target: SPIB (Homo sapiens, UniProt Q01892 1-262); conditions: protein: recombinant; tags: N-terminal GST; dsDNA, one strand shown
# SPIB, sequence (Q01892 whole entry): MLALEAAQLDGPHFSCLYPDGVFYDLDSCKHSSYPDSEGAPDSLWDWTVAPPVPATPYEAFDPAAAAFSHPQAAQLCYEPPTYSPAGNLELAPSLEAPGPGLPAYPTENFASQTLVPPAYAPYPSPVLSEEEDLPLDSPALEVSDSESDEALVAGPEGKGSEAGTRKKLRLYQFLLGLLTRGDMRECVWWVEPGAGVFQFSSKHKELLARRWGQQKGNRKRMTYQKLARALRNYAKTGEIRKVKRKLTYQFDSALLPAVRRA
# Summary of the method: as §1
# [9] = target: T6, ELK3 (Homo sapiens, UniProt P41970 1-407); conditions: protein: recombinant; tags: N-terminal GST; dsDNA, one strand shown
# T6 sequence: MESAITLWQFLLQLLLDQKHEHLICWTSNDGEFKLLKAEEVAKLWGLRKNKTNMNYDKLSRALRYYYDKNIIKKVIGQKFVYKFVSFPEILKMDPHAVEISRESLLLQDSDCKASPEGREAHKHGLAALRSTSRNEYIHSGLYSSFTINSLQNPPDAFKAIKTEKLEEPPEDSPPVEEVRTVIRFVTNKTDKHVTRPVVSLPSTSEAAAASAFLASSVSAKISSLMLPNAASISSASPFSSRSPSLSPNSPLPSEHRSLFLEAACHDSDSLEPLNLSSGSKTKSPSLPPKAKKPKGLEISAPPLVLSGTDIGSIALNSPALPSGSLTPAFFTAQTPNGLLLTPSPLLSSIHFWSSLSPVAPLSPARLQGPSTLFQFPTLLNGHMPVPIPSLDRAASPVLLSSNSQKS
# Summary of the method: as §1
# [10] = target: T7, FEV (Homo sapiens, UniProt Q99581 1-238); conditions: protein: recombinant; tags: N-terminal GST; dsDNA, one strand shown
# T7 sequence: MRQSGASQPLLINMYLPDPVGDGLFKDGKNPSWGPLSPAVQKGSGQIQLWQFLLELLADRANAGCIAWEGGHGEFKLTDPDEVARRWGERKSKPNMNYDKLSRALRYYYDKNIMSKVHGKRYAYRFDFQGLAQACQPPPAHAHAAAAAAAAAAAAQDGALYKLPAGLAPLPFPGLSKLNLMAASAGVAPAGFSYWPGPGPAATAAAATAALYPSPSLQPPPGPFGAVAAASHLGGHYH
# Summary of the method: as §1
# [11] = target: ETV5 (Homo sapiens, UniProt P41161 1-510); conditions: protein: recombinant; tags: N-terminal GST; dsDNA, one strand shown
# ETV5, sequence (P41161 whole entry): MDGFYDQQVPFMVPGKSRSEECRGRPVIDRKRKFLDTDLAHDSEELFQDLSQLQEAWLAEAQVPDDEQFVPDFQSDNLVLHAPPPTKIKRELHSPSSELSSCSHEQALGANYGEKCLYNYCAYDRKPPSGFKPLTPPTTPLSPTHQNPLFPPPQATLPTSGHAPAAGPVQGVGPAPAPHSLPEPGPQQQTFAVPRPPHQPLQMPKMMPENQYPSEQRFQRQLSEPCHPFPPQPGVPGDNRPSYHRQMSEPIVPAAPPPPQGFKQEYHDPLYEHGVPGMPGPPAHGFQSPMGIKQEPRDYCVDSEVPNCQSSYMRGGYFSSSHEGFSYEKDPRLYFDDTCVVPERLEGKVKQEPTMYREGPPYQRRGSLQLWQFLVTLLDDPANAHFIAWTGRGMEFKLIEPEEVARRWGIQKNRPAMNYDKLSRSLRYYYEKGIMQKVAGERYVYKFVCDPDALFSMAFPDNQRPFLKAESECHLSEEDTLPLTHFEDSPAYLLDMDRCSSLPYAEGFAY
# Summary of the method: as §1
# [12] = target: HSF1 (Homo sapiens, UniProt Q00613 1-529); conditions: protein: recombinant; tags: N-terminal GST; chain copies: 3; dsDNA, one strand shown
# HSF1, sequence (Q00613 whole entry): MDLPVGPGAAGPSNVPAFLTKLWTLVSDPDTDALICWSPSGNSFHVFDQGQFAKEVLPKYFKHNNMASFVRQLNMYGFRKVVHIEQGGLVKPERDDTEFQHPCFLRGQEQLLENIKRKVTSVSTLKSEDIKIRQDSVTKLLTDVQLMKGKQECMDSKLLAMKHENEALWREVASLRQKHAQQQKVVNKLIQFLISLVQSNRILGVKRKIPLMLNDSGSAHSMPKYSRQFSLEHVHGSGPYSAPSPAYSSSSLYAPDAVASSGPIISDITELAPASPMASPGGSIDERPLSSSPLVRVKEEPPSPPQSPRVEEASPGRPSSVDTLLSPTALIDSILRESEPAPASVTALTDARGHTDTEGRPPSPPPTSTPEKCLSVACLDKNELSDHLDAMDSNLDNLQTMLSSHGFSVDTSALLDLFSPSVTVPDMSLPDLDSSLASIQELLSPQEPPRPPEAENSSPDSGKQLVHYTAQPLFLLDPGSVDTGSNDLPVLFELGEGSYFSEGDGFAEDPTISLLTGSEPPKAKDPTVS
# Summary of the method: as §1
# [13] = target: T8, SPIC (Homo sapiens, UniProt Q8N5J4 1-248); conditions: protein: recombinant; tags: N-terminal GST; dsDNA, one strand shown
# T8 sequence: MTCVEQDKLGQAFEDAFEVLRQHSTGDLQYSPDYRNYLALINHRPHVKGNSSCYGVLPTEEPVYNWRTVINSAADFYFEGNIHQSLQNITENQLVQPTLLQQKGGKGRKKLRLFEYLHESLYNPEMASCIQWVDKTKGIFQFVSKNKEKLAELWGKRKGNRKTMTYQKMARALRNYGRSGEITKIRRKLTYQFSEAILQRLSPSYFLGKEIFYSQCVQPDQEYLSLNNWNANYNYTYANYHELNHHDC
# Summary of the method: as §1
# [14] = target: ELF4 (Homo sapiens, UniProt Q99607 1-663); conditions: protein: recombinant; tags: N-terminal GST; dsDNA, one strand shown
# ELF4, sequence (Q99607 whole entry): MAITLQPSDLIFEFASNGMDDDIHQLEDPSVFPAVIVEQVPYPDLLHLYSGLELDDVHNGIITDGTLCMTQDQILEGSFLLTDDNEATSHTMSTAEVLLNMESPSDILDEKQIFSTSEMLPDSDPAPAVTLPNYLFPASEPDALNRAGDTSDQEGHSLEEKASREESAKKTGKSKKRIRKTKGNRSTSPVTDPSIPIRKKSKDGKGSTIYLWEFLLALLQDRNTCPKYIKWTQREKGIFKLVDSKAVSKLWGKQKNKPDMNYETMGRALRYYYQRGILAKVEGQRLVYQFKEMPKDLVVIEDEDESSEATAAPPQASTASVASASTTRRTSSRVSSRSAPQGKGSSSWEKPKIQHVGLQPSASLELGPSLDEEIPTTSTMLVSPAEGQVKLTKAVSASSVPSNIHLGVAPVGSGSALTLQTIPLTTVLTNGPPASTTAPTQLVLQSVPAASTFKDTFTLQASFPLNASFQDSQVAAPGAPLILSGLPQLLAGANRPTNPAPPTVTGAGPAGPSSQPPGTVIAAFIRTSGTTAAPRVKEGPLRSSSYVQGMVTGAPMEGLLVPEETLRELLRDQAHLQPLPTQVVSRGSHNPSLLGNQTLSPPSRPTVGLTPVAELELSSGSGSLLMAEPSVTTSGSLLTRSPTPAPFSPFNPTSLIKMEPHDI
# Summary of the method: as §1
# [15] = target: T9, ELK4 (Homo sapiens, UniProt P28324-2 1-405); conditions: protein: recombinant; tags: N-terminal GST; dsDNA, one strand shown
# T9 sequence: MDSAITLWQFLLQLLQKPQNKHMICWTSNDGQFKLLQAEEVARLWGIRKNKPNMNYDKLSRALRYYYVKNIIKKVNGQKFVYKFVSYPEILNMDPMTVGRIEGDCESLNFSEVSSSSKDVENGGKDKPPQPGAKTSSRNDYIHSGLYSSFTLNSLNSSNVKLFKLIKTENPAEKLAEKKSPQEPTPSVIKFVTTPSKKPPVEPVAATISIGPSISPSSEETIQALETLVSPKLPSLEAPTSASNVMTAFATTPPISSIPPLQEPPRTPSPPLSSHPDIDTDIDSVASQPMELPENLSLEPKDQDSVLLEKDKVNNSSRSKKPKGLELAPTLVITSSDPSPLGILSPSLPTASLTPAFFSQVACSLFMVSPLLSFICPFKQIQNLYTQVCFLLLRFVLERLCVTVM
# Summary of the method: as §1
# [16] = target: T10, ETV2 (Homo sapiens, UniProt O00321 1-342); conditions: protein: recombinant; tags: N-terminal GST; dsDNA, one strand shown
# T10 sequence: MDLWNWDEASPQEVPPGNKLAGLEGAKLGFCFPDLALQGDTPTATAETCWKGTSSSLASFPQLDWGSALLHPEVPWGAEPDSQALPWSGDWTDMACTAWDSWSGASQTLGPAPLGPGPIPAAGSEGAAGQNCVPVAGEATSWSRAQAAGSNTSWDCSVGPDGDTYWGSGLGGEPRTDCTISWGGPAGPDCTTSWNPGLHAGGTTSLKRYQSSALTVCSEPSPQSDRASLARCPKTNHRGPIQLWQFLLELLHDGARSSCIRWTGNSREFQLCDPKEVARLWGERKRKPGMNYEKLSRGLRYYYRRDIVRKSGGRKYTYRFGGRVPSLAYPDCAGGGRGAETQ
# Summary of the method: as §1
# [17] = target: T11, ELF3 (Homo sapiens, UniProt P78545 1-371); conditions: protein: recombinant; tags: N-terminal GST; dsDNA, one strand shown
# T11 sequence: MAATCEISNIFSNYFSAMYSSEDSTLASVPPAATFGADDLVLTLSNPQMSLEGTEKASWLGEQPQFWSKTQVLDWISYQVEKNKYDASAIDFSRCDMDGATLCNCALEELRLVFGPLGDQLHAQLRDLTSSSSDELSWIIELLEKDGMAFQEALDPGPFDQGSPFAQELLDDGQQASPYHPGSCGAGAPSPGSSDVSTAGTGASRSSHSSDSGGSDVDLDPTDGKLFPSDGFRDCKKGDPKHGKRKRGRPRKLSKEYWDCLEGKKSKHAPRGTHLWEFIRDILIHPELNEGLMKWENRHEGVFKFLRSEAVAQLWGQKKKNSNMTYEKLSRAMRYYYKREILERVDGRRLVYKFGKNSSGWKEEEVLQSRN
# Summary of the method: as §1
# [18] = target: CRX (Homo sapiens, UniProt O43186 1-299); conditions: protein: recombinant; tags: N-terminal GST; dsDNA, one strand shown
# CRX, sequence (O43186 whole entry): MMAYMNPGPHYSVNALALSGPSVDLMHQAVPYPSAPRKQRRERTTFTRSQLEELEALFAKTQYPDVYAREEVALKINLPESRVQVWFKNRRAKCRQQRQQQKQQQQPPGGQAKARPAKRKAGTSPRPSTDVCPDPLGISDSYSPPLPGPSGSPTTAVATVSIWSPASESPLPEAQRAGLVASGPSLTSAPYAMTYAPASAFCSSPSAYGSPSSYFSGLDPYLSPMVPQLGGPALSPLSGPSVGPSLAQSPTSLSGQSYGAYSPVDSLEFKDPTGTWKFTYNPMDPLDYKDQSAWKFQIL
# Summary of the method: as §1
# [19] = target: ETV1 (Homo sapiens, UniProt P50549 1-477); conditions: protein: recombinant; tags: N-terminal GST; dsDNA, one strand shown
# ETV1, sequence (P50549 whole entry): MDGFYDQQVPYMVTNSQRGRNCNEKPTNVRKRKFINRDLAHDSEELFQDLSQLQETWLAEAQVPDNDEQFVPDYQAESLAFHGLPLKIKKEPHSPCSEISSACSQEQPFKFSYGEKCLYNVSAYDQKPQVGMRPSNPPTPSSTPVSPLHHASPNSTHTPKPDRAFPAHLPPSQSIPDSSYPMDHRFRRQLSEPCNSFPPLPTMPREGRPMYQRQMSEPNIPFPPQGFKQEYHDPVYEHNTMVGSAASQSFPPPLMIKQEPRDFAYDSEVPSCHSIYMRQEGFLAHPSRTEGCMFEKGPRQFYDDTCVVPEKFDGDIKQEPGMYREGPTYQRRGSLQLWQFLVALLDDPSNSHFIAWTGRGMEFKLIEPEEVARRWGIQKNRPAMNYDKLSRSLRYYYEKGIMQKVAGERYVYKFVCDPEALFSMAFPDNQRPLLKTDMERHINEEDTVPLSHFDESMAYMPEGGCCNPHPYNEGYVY
# Summary of the method: as §1
sequence,measurement,setting,value
TTAATA,binding signal,[1],"1.28 fold enrichment (6-mer frequency, TF over GST control)"
same,binding signal,[2],"1.23 fold enrichment (6-mer frequency, TF over GST control)"
same,binding signal,[3],"1.18 fold enrichment (6-mer frequency, TF over GST control)"
same,binding signal,[4],"1.16 fold enrichment (6-mer frequency, TF over GST control)"
same,binding signal,[5],"1.16 fold enrichment (6-mer frequency, TF over GST control)"
same,binding signal,[6],"1.23 fold enrichment (6-mer frequency, TF over GST control)"
same,binding signal,[7],"1.09 fold enrichment (6-mer frequency, TF over GST control)"
same,binding signal,[8],"1.22 fold enrichment (6-mer frequency, TF over GST control)"
same,binding signal,[9],"1.29 fold enrichment (6-mer frequency, TF over GST control)"
same,binding signal,[10],"1.19 fold enrichment (6-mer frequency, TF over GST control)"
same,binding signal,[11],"1.15 fold enrichment (6-mer frequency, TF over GST control)"
same,binding signal,[12],"2.09 fold enrichment (6-mer frequency, TF over GST control)"
same,binding signal,[13],"1.11 fold enrichment (6-mer frequency, TF over GST control)"
same,binding signal,[14],"1.23 fold enrichment (6-mer frequency, TF over GST control)"
same,binding signal,[15],"1.08 fold enrichment (6-mer frequency, TF over GST control)"
same,binding signal,[16],"1.25 fold enrichment (6-mer frequency, TF over GST control)"
same,binding signal,[17],"1.06 fold enrichment (6-mer frequency, TF over GST control)"
same,binding signal,[18],"3.19 fold enrichment (6-mer frequency, TF over GST control)"
same,binding signal,[19],"1.09 fold enrichment (6-mer frequency, TF over GST control)"
